# Measurements reported in article PMC4102417.
# System: murine 3T3 fibroblasts
# Experiment: primary screen, percent viability or growth; higher = less effect of the substance
# Procedure: Similarly, for measuring the cytotoxicity concentration (CC50) for 3T3 fibroblast cells, cultures were incubated with drugs for 72 hours and developed using Alamar Blue (Alamar Biosciences Inc, Sacramento, CA) as previously described.
row,Structure (SMILES),Mammalian (3T3) cell % growth at 10 uM [%]
1,OCCN1CCN(CCCN2c3ccccc3Sc3ccc(C(F)(F)F)cc32)CC1,100
2,CCCCC1C(=O)N(c2ccccc2)N(c2ccc(O)cc2)C1=O (centres unmarked),72.8
3,C=CC(C)(O)CCC1C(=C)CCC2C(C)(CO)CCCC12C (centres unmarked),86.1
4,COc1ccc(-c2coc3cc(O)ccc3c2=O)c(O)c1O,1.4
5,CN(C)CC/C=C1/c2ccccc2Sc2ccc(Cl)cc21,97.1
6,COC(=O)C1(C)CCC2(C)CCC3(C)C4=CC=C5C(=CC(=O)C(O)=C5C)C4(C)CCC3(C)C2C1 (centres unmarked),0.6
7,O=c1c(O)c(-c2ccccc2)oc2ccccc12,85.7
8,CC(=O)[C@H]1CC[C@H]2[C@@H]3CC[C@H]4C[C@@H](O)CC[C@]4(C)[C@H]3CC[C@]12C,100
9,O=C1C=CC(=O)c2c(O)cccc21,66.4
10,C#C[C@]1(O)CC[C@H]2[C@@H]3CCC4=Cc5oncc5C[C@]4(C)[C@H]3CC[C@@]21C,90.2
11,Cl.Cl.O=C1c2c(O)ccc(O)c2C(=O)c2c(NCCNCCO)ccc(NCCNCCO)c21,14
12,COC1C=CC23c4cc5c(cc4CN(CC2O)C3C1)OCO5 (centres unmarked),36.2
13,CCN(CC)CCOc1ccc(C(=C(Cl)c2ccccc2)c2ccccc2)cc1,100
14,CNCCC(Oc1ccc(C(F)(F)F)cc1)c1ccccc1.Cl (centres unmarked),100
15,Clc1ccc(COC(Cn2ccnc2)c2ccc(Cl)cc2Cl)c(Cl)c1 (centres unmarked),100
16,COc1ccc(CCN2CCC(Nc3nc4ccccc4n3Cc3ccc(F)cc3)CC2)cc1,100

row,Structure (SMILES),Mammalian (3T3) cell % growth at 10 uM [%]
1,CCCCCCCC/C=C/CCCCCCCCOP(=O)([O-])OCC[N+](C)(C)C,93.7
2,CO[C@H]1C[C@H](O[C@H]2[C@H](C)[C@@H](O[C@@H]3O[C@H](C)C[C@H](N(C)C)[C@H]3O)[C@@H](C)C[C@@]3(CO3)C(=O)[C@H](C)[C@@H](O)[C@@H](C)[C@@H](C)OC(=O)[C@@H]2C)O[C@@H](C)[C@@H]1O.O=P(O)(O)O,100
3,Cl.NCC(=O)c1ccccc1,85.5
4,CCC1(O)CC2CN(CCc3c([nH]c4ccccc34)C(C(=O)OC)(c3cc4c(cc3OC)N(C)C3C(O)(C(=O)OC)C(OC(C)=O)C5(CC)C=CCN6CCC43C65)C2)C1.O=S(=O)(O)O (centres unmarked),36.2
5,CCN(CC)Cc1cc(Nc2ccnc3cc(Cl)ccc23)ccc1O,24.4
6,COc1c2c(cc3occ(-c4ccc5c(c4)OCO5)c(=O)c13)OC(C)(C)C=C2,68.2
7,CC(C)c1c(O)ccc2c1CC[C@H]1C(C)(C)CCC[C@]21C,67.4
8,C=CC(C)(O)CCC1C(=C)CC(O)C2C(C)(C)CCCC12C (centres unmarked),74
9,CC(=O)OC1CC2C(C)(C)C(O)CCC2(C)C2CCC3(C)C(c4ccoc4)OC(=O)C4OC43C12C (centres unmarked),76.3
10,CSc1ccc2c(c1)C(N1CCN(C)CC1)Cc1ccccc1S2.O=C(O)/C=C\C(=O)O (centres unmarked),69.6
11,C1CCC(C(CC2CCCCN2)C2CCCCC2)CC1.O=C(O)/C=C\C(=O)O (centres unmarked),-0.2
12,CC[C@@H]1/C=C/C=C/C[C@H](C)[C@@H](O)[C@](C)(O)C(=O)[C@H](C)[C@@H](O)[C@H](C)C(=O)[C@H](C)[C@@H](O)[C@H](C)/C=C/C(=O)O[C@H]2[C@@H](C)[C@@H](CC1)O[C@@]1(CC[C@@H](C)[C@@H](C[C@@H](C)O)O1)[C@@H]2C,57.7
13,N=C(N)c1ccc(OCCCCCOc2ccc(C(=N)N)cc2)cc1.O=S(=O)(O)CCO,94.8
14,CCCOc1ccc2nc(NC(=O)OC)[nH]c2c1,52.8
15,CN1CCC(=C2c3ccccc3CCc3sccc32)CC1.O=C(O)CC(O)C(=O)O,86.5
16,COc1c(C)c2c(c(O)c1C/C=C(\C)CCC(=O)O)C(=O)OC2,97.2
